Data: PubChem BioAssay AID588397 (National Center for Advancing Translational Sciences (NCATS), 2011)
Out of some 1,300 compounds screened, about 1,000 (77%) were called active. About 7% were inconclusive and are not listed. Calls follow the shape of the dose curve; as a rule, active = well fitted inhibition curve with a large enough effect; inconclusive = small, poorly fitted or top-dose-only effect; inactive = no such curve, though single readings can be large or run the other way. So high a share suggests a set chosen from earlier hits. Some of the results follow.

Test: qHTS of small molecules that selectively kill Giardia lamblia: Hit Validation.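 Also: viability measured as ATP content by luminescence so killing lowers signal; nearly all actives have a fitted effect of over 65% in size.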
Conditions: Giardia lamblia trophozoite viability, dose-response; series mostly up to 38.3 µM
How it was run: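 Compounds were tested on trophozoites seeded at 100 cells/well and held 48 hrs at 37 deg C anaerobically. An ATP-based luminescent kit measured the remaining live cells.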
Potency is read from the fitted curve at half-maximal effect.

Compound | Potency
N/C(=N/OC(=O)c1ccc(Cl)cc1)c1ncc([N+](=O)[O-])s1 | 1.3 µM (active)
O=C(COc1cccnc1[N+](=O)[O-])NCc1ccco1 | 6.5 µM (active)
COc1cccc2sc(N3CCN(C(=O)c4ccc([N+](=O)[O-])o4)CC3)nc12 | 2.05 µM (active)
Cc1ccc(NCC(=O)N/N=C\c2ccc([N+](=O)[O-])o2)cc1 | 0.65 µM (active)
CC(OC(=O)c1ccc(Cl)nc1)C(=O)NC1CCCC1 (centres undefined) | inactive
CC(=O)O[C@@H]1[C@@H](O)CN[C@@H]1Cc1ccccc1 | 0.579 µM (active)
Cc1onc(-c2ccccc2)c1NC(=O)N(Cc1ccccc1)C(C)C | inactive
Cc1cnc([N+](=O)[O-])n1CCOC(=O)NC(=O)c1ccc(C(F)(F)F)cc1 | 0.259 µM (active)
COc1ccc(/C=C/c2ccc3ccccc3n2)cc1OC | 4.6 µM (active)
O=C(c1cccc(F)c1)N1CCN(c2ccc([N+](=O)[O-])c3cccnc23)CC1 | 3.26 µM (active)
O=C(Cc1cccs1)N/N=C\c1ccc([N+](=O)[O-])s1 | 2.9 µM (active)
COc1ccccc1C1C([N+](=O)[O-])=CC([N+](=O)[O-])=CN1C (centres undefined) | 2.59 µM (active)
CCCSc1nc2c(cnn2-c2ccc(C)c(C)c2)c(=O)[nH]1 | inactive
CSC1SCC2C(=O)N(C)C(C(C)C)C(=O)OCC(NC(=O)c3cnc4ccccc4n3)C(=O)NC(C)C(=O)N(C)C1C(=O)N(C)C(C(C)C)C(=O)OCC(NC(=O)c1cnc3ccccc3n1)C(=O)NC(C)C(=O)N2C (centres undefined) | 0.206 µM (active)
O=C1S/C(=C\c2ccc(O)c([N+](=O)[O-])c2)C(=O)N1c1ccccc1Cl | 1.63 µM (active)
NCCCn1c(C(=O)c2ccc(Cl)cc2)c2ccc(C(F)(F)F)cc2[n+]1[O-] | 0.41 µM (active)
CC(Nc1nc(N2CCN(CCO)CC2)nc2ccccc12)c1ccccc1 (centres undefined) | 1.03 µM (active)
O=C(Cn1cnc2c(OCc3ccccc3)ncnc21)NCCCc1ccccc1 | inactive
O=[N+]([O-])c1cc(S(=O)(=O)N2CCCC2)ccc1N/N=C/c1ccncc1 | 2.31 µM (active)
CC(C)(C)NC(=O)CCN(/N=C/c1ccc([N+](=O)[O-])o1)C1=NS(=O)(=O)c2ccccc21 | 1.16 µM (active)

Compound | Potency
CSCCC(NS(=O)(=O)c1ccc2c(c1)OCCO2)C(=O)N(C)Cc1ccccc1F (centres undefined) | inactive
O=C(Nc1ccccc1N1CCN(C(=O)c2ccccc2)CC1)c1ccc([N+](=O)[O-])o1 | 0.818 µM (active)
COCCn1c(C)cc(C(=O)COc2cccnc2[N+](=O)[O-])c1C | 1.3 µM (active)
O=C(Nc1c(Cl)ccc2nsnc12)c1ccc([N+](=O)[O-])o1 | 1.3 µM (active)
Cc1onc(-c2ccccc2)c1C(=O)N(Cc1ccccc1)C(C)C | inactive
CCC(=O)N1CCN(c2ccc(NC(=O)c3ccc([N+](=O)[O-])o3)cc2Cl)CC1 | 0.65 µM (active)
COc1ccccc1-n1cc2c([N+](=O)[O-])cc([N+](=O)[O-])cc2n1 | 1.63 µM (active)
COc1cc2sc3cc(NCCCN4CCOCC4)ccc3c(=O)c2cc1OC | 5.16 µM (active)
O=C(N/N=C/c1ccc([N+](=O)[O-])o1)c1cc(-c2cccc(Br)c2)nc2ccccc12 | 1.16 µM (active)
Cn1nc(-c2ccc(F)cc2)nc2c(=O)n(C)c(=O)nc1-2 | 0.103 µM (active)
Cc1ccc2nc(N/N=C\c3ccc([N+](=O)[O-])o3)nc(-c3ccccc3)c2c1 | 0.46 µM (active)
COc1ccc(C(=O)c2c3ccc(C(F)(F)F)cc3[n+]([O-])n2CCCN)cc1 | 1.3 µM (active)
COc1cc(/C=C/c2ccc3cccc(OC)c3n2)c(OC(C)=O)c([N+](=O)[O-])c1 | 1.83 µM (active)
Cc1cc(C)cc(Oc2ccc(NC(=O)C3CC=CCC3C(=O)O)cc2)c1 (centres undefined) | 1.3 µM (active)
COc1cc(C2C(C(=O)c3ccc(C)o3)=C(O)C(=O)N2c2cc(C)on2)ccc1OCc1ccccc1 (centres undefined) | inactive
COc1ccc(Cc2nnc(NC(=O)Nc3ccccc3F)s2)cc1OC | inactive
COc1ccc2nc(NC(=O)c3ccc([N+](=O)[O-])o3)sc2c1 | 0.918 µM (active)
N#Cc1sc(NCc2cccc(Cl)c2)nc1Cl | 23.1 µM (active)
Cc1ccc(N/C(C(Cl)=C(Cl)Cl)=C(/Cl)[N+](=O)[O-])c(C)c1 | 0.818 µM (active)
O=C(Nc1cccc2ccccc12)c1ccc([N+](=O)[O-])s1 | 2.05 µM (active)

Compound | Potency
Cc1c(C(=O)O)sc2nc(SCC(=O)Nc3ccc(S(=O)(=O)NC(C)(C)C)cc3)[nH]c(=O)c12 | inactive
COc1ccc(C(=O)NC2CCN(S(=O)(=O)c3ccc(F)cc3)CC2)cc1 | inactive
CCc1cccc(NC(=O)CCCSc2nc3ccccc3[nH]2)c1 | inactive
Cc1ccccc1N1CCN(Cc2ccc([N+](=O)[O-])o2)CC1 | 1.16 µM (active)
CC(=O)Nc1nc(-c2cc([N+](=O)[O-])cs2)cs1 | 1.16 µM (active)
CC(=O)c1c(C)n([O-])c2ccccc2[n+]1=O | 0.65 µM (active)
O=C(Cc1ccccc1)N/N=C/c1ccc([N+](=O)[O-])s1 | 1.83 µM (active)
COc1cc(/C=C2\COC/C(=C\c3cc(OC)c(OC)c(OC)c3)C2=O)cc(OC)c1OC | 11.6 µM (active)
O=[N+]([O-])c1nn(-c2ccccc2)n(O)c1=NCCc1ccccc1 | 3.26 µM (active)
COc1ccc(-n2nc([N+](=O)[O-])c(=NCCc3ccc(OC)c(OC)c3)n2O)cc1 | 1.16 µM (active)
CCC(=O)N1CCN(c2ccc(Cl)cc2NC(=O)c2ccc([N+](=O)[O-])o2)CC1 | 1.16 µM (active)
O=C(COc1cccnc1[N+](=O)[O-])Nc1cccc(S(=O)(=O)N2CCCCC2)c1 | 3.65 µM (active)
O=[N+]([O-])c1ccc(Oc2cccc(Br)c2)c2ccncc12 | 2.05 µM (active)
Cc1cc(C(=O)N/N=C/c2ccc([N+](=O)[O-])s2)n[nH]1 | 2.31 µM (active)
c1ccc(CNc2ncnc3ccccc23)cc1 | inactive
O=C(NCC1CCN(Cc2ccccc2F)CC1)Nc1ccccc1F | inactive
Cc1cc(NC(=O)c2ccc3c(c2)OCCO3)no1 | 1.16 µM (active)
O=C(N/N=C/c1ccc([N+](=O)[O-])o1)c1ccc2c(c1)OCO2 | 0.818 µM (active)
O=C(CSc1nnc(NC(=O)c2ccccc2)s1)NCc1ccco1 | 4.6 µM (active)
